Test results as given in the supplement of paper PMC10849652.
Targets with a hit are over-represented here; the source holds about 8,800 in all. About 0.5% of all pairs of compound and target were hits.

Assays:
Test in all cases: log2 fold change, soluble protein after heating vs DMSO (PISA); higher = thermal stabilisation; K562 lysate, 10 uM; active = over 0.2 and 3.5 SD of the protein, either way, in both replicates (recomputed)
erlotinib = compound: C#Cc1cccc(Nc2ncnc3cc(OCCOC)c(OCCOC)cc23)c1 [erlotinib]
In short: (§1)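 K562 pellets were dounce-homogenised in PBS pH 7.4 with 1 mM MgCl2, and the crude extract at 1 mg/mL protein was treated with 10 μM compound for 30 min. Aliquots were heated for 3 min across 48°C-58°C, pooled, and brought to 0.5% NP-40 at 4°C; soluble protein was the supernatant after 21,000xg for 90 min. Soluble protein was quantified by TMTpro 16plex LC-MS/MS with channel sums equalised, and reported as log2 fold change in thermal stability against DMSO controls, with values from duplicates.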

[1] = compound: C/C(=N\NC(=O)C1=CC(=CC=C1)S(=O)(=O)N2CCOCC2)/C3=C(C=CC(=C3)Cl)O
In short: as §1

[2] = compound: C1=CC(=CC=C1C2=NC3=C(N2)C=C(C=C3)C(=O)N)OC4=CC=C(C=C4)Cl
In short: as §1

[3] = compound: C1=CC2=C(C=CC(=C2)/C=C\3/C(=O)NC(=NCC4=CC=CS4)S3)N=C1
In short: as §1

[4] = compound: C1=CC2=NC=CN=C2C=C1/C=C/3\C(=O)NC(=O)S3
In short: as §1

[5] = compound: C1=CC=C(C=C1)C2=NC(=C(N2)C3=CC=NC=C3)C4=CC(=C(C=C4)Cl)O
In short: as §1

[6] = compound: C1=CC=C2C(=C1)C3=NNC4=CC=CC(=C43)C2=O
In short: as §1

[7] = compound: C1CCN(C1)C(=O)NC2=CC=CC(=C2)NC3=NC=C(C(=N3)NCCC4=CN=CN4)Br
In short: as §1

[8] = compound: C1CN(CCC1(CC2=CC=C(C=C2)Cl)N)C3=NC=NC4=C3C=CN4
In short: as §1

IRAK-1-4 Inhibitor I = compound: C1COCCN1CCN2C3=CC=CC=C3N=C2NC(=O)C4=CC(=CC=C4)[N+](=O)[O-] [IRAK-1-4 Inhibitor I]
In short: as §1

ibrutinib = compound: C=CC(=O)N1CCC[C@@H](n2nc(-c3ccc(Oc4ccccc4)cc3)c3c(N)ncnc32)C1 [ibrutinib]
In short: as §1

[9] = compound: CC(=O)c1cnc2ccc(-c3cc(Cl)c(O)c(Cl)c3)nc2c1N[C@H]1CC[C@H](CN(C)C)CC1
In short: as §1

ralimetinib = compound: CC(C)(C)Cn1c(N)nc2ccc(-c3[nH]c(C(C)(C)C)nc3-c3ccc(F)cc3)nc21 [ralimetinib]
In short: as §1

[10] = compound: CC(C)(O)CC(=O)NCCn1ccc2ncnc(Nc3ccc(Oc4cccc(C(F)(F)F)c4)c(Cl)c3)c21
In short: as §1

[11] = compound: CC(C)C1=C2N=C(C=C(N2N=C1)NCC3=CC=CC=C3)NCCCCCCN
In short: as §1

[12] = compound: CC1=C(C2=C(C=C1)C(=O)C3=CC=CC=C3N2CCCN)C
In short: as §1

[13] = compound: CC1=C(C=C(C=C1)NC(=O)C2=CC(=CC=C2)C(C)(C)C#N)NC3=CC4=C(C=C3)N=CN(C4=O)C
In short: as §1

[14] = compound: CC1=C(C=C(C=C1)NC(=O)C2=CC(=CC=C2)N(C)C)NC(=O)C3=CC=C(C=C3)O
In short: as §1

[15] = compound: CC1=CC=C(C=C1)SC2=C3C=C(SC3=CN=C2)C(=O)N
In short: as §1

[16] = compound: CC1=C(C(CC(=O)N1)C2=CC=C(C=C2)C(F)(F)F)C(=O)NC3=C(C=C4C(=C3)C=NN4)F
In short: as §1

Measured: log2 fold change

PPP1R12B isoform 6 (UniProt O60237)
inactive: erlotinib -0.081 | [1] 0.025 | [2] -0.103 | [3] -0.08 | [4] 0.057 | [5] -0.053 | [6] -0.07 | [7] -0.123 | [8] 0.037 | IRAK-1-4 Inhibitor I 0.153 | ibrutinib 0.019 | [9] -0.112 | ralimetinib 0.01 | [10] -0.251 | [11] 0.095 | [12] 0.106 | [13] 0.142 | [14] -0.012 | [15] -0.194

PTK2 (UniProt Q05397)
Sequence of UniProt Q05397 (Q05397 whole entry, looked up): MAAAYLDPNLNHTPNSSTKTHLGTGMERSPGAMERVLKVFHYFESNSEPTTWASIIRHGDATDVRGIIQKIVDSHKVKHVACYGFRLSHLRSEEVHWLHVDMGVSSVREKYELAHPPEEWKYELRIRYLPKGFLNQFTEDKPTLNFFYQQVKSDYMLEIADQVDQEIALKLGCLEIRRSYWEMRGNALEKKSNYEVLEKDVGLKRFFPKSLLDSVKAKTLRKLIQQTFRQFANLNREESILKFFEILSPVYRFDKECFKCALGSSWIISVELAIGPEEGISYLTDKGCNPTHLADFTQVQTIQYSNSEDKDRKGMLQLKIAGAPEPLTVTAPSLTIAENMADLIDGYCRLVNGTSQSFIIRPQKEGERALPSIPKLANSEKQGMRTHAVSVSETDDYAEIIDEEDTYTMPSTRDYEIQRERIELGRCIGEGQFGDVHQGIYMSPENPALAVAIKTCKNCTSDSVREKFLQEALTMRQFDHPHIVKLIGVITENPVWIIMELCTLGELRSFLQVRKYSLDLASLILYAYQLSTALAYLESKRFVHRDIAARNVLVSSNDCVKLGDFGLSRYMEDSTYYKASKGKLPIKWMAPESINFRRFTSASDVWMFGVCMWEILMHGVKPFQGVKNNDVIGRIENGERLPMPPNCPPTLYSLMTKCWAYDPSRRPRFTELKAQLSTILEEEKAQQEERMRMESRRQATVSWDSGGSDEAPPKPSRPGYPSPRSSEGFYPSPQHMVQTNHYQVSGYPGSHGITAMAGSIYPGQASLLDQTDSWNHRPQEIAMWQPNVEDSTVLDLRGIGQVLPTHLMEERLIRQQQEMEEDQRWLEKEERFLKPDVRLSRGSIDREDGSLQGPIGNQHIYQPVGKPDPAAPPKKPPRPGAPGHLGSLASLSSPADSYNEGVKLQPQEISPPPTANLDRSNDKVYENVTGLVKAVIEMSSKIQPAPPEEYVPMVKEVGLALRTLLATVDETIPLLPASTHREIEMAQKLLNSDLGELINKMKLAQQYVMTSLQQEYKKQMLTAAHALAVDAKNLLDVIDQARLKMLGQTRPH
inactive: erlotinib -0.018 | [1] -0.009 | [2] 0.045 | [3] -0.031 | [4] -0.045 | [5] -0.02 | [6] 0.271 | [7] 0.32 | [8] -0.045 | IRAK-1-4 Inhibitor I 0.22 | ibrutinib 0.085 | [9] 0.188 | ralimetinib -0.002 | [10] 0.044 | [11] -0.015 | [16] -0.024 | [12] 0.011 | [13] -0.054 | [14] -0.007 | [15] -0.128

PFKFB3 isoform 4 (UniProt Q16875)
inactive: erlotinib -0.006 | [1] -0.021 | [2] 0.028 | [3] -0.033 | [4] 0.011 | [5] -0.034 | [6] -0.035 | [7] 0.032 | [8] 0.002 | IRAK-1-4 Inhibitor I 0.004 | ibrutinib -0.015 | [9] 0.11 | ralimetinib 0.044 | [10] -0.003 | [11] 0 | [16] 0.027 | [12] 0.003 | [13] 0.011 | [14] -0.019 | [15] 0.148

PTGES2 (UniProt Q9H7Z7)
inactive: erlotinib 0.008 | [1] 0.056 | [2] -0.133 | [3] 0.066 | [4] -0.054 | [5] 0.174 | [6] 0.162 | [7] 0.028 | [8] -0.023 | IRAK-1-4 Inhibitor I 0.161 | ibrutinib -0.035 | [9] -0.092 | ralimetinib -0.004 | [10] 0.167 | [11] 0.132 | [16] -0.029 | [12] -0.002 | [13] 0.001 | [14] -0.082 | [15] 0.036

PHOSPHO2 (UniProt Q8TCD6)
inactive: erlotinib -0.018 | [1] -0.225 | [2] 0.046 | [3] -0.032 | [4] -0.027 | [5] -0.002 | [6] 0.072 | [7] 0.224 | [8] -0.16 | IRAK-1-4 Inhibitor I -0.014 | ibrutinib -0.01 | [9] 0.039 | ralimetinib 0.003 | [10] 0.035 | [11] 0.012 | [16] -0.017 | [12] 0.018 | [13] 0.006 | [14] 0.048 | [15] 0.056

PEF1 (UniProt Q9UBV8)
Sequence of UniProt Q9UBV8 (Q9UBV8 whole entry, looked up): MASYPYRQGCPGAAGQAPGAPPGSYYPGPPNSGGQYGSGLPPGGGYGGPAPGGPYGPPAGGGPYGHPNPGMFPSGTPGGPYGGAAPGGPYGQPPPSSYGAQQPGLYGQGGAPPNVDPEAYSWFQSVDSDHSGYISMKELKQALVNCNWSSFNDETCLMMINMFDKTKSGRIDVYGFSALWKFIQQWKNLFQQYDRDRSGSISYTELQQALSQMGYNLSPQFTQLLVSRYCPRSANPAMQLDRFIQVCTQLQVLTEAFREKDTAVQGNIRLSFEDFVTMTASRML
inactive: erlotinib -0.01 | [1] 0.012 | [2] -0.014 | [3] -0.001 | [4] -0.039 | [5] -0.012 | [6] -0.021 | [7] -0.016 | [8] 0.056 | IRAK-1-4 Inhibitor I 0.025 | ibrutinib 0.009 | [9] -0.021 | ralimetinib -0.034 | [10] -0.036 | [11] -0.029 | [16] -0.025 | [12] -0.004 | [13] 0.021 | [14] 0.01 | [15] -0.01

PRKCA (UniProt P17252)
inactive: erlotinib 0.031 | [1] -0.086 | [2] -0.019 | [3] 0.108 | [4] 0 | [5] 0.044 | [6] -0.088 | [7] -0.037 | [8] 0.044 | IRAK-1-4 Inhibitor I 0.005 | ibrutinib 0.015 | ralimetinib -0.012 | [10] 0.069 | [11] 0.032 | [16] -0.015 | [12] -0.094 | [13] -0.002 | [14] 0.033 | [15] -0.045
active: [9] 0.366

PRKCD (UniProt Q05655)
Sequence of UniProt Q05655 (Q05655 whole entry, looked up): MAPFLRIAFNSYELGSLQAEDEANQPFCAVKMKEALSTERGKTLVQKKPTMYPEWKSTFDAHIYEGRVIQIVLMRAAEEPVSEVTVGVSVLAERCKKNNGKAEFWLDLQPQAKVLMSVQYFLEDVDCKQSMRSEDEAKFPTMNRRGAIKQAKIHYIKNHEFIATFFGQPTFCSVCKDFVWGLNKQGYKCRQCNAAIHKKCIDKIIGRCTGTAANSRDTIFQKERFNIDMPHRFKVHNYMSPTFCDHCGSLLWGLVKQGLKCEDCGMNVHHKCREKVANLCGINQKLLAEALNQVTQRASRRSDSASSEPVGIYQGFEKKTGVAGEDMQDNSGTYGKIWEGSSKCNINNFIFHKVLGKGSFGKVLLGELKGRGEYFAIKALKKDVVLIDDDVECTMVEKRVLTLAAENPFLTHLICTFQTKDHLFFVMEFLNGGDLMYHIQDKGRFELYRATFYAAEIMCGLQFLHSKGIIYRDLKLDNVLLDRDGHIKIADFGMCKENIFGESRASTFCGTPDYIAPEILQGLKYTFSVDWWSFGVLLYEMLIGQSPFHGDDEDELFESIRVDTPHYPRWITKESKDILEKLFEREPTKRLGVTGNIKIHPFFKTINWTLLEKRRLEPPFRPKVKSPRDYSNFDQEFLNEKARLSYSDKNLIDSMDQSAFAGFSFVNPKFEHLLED
inactive: erlotinib -0.041 | [1] 0.016 | [2] -0.035 | [3] -0.047 | [4] -0.01 | [5] 0.006 | [6] -0.023 | [7] -0.069 | [8] 0.019 | IRAK-1-4 Inhibitor I 0.013 | ibrutinib 0.021 | [9] 0.162 | ralimetinib 0.01 | [10] -0.005 | [11] 0.006 | [16] 0.027 | [12] -0.012 | [13] -0.004 | [14] 0.038 | [15] 0.04

PCYT1B (UniProt Q9Y5K3)
Sequence of UniProt Q9Y5K3 (Q9Y5K3 whole entry, looked up): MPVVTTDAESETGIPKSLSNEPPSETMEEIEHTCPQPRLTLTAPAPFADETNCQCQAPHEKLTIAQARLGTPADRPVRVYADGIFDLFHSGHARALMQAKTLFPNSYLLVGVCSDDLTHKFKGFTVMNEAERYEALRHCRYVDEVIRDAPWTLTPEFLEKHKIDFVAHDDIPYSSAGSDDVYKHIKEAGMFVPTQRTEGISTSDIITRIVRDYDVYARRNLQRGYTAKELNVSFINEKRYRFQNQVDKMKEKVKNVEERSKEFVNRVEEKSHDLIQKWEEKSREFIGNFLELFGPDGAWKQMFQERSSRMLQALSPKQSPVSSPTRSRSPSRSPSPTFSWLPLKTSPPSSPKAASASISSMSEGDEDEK
inactive: erlotinib -0.016 | [1] 0.015 | [2] -0.006 | [3] 0.046 | [4] -0.03 | [5] 0.002 | [6] 0.044 | [7] -0.041 | [8] -0.032 | IRAK-1-4 Inhibitor I -0.023 | ibrutinib -0.051 | [9] -0.007 | ralimetinib 0.003 | [10] 0.013 | [11] -0.042 | [16] -0.039 | [12] -0.03 | [13] 0.016 | [14] -0.002 | [15] 0.026

PRRC2A (UniProt P48634)
active: [13] -0.26
inactive: erlotinib -0.026 | [1] -0.018 | [2] 0.073 | [3] -0.002 | [4] 0.006 | [5] -0.09 | [6] 0.014 | [7] 0.01 | [8] 0.006 | IRAK-1-4 Inhibitor I 0.026 | ibrutinib 0.006 | [9] -0.014 | ralimetinib -0.01 | [10] -0.02 | [11] 0.002 | [16] 0.015 | [12] -0.003 | [14] 0.003 | [15] -0.026

PRKCSH isoform 2 (UniProt P14314)
Sequence of UniProt P14314 (P14314 whole entry, looked up): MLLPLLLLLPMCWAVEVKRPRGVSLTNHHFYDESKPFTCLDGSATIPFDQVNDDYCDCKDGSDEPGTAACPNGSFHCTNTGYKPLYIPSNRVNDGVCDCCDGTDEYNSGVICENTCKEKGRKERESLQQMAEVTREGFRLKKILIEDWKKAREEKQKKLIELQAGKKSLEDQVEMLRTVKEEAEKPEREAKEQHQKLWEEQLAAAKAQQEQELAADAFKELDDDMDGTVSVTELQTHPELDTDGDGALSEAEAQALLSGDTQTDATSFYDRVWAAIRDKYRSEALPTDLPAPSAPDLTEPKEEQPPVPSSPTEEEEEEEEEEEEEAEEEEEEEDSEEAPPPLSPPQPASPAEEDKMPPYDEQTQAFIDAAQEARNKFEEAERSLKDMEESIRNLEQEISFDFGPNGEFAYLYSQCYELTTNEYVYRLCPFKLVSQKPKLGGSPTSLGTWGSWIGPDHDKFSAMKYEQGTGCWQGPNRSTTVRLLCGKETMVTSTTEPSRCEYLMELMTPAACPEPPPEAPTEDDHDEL
inactive: erlotinib 0.038 | [1] -0.107 | [2] 0.084 | [3] 0.024 | [4] 0.001 | [5] -0.054 | [6] -0.011 | [7] -0.009 | [8] 0.015 | IRAK-1-4 Inhibitor I 0.001 | ibrutinib -0.125 | [9] 0.069 | ralimetinib 0.012 | [10] -0.142 | [11] -0.004 | [16] 0.04 | [12] -0.017 | [13] 0.131 | [14] 0.132 | [15] -0.045

PRMT8 (UniProt Q9NR22)
inactive: erlotinib 0.01 | [1] -0.003 | [2] 0.009 | [3] -0.046 | [4] -0.015 | [5] 0.024 | [6] -0.031 | [7] -0.012 | [8] 0.013 | IRAK-1-4 Inhibitor I 0.024 | ibrutinib -0.073 | [9] -0.012 | ralimetinib 0.036 | [10] -0.018 | [11] 0.003 | [16] -0.028 | [12] 0.009 | [13] 0.032 | [14] 0.002 | [15] 0.007

PUF60 (UniProt Q9UHX1)
inactive: erlotinib 0.001 | [1] 0.003 | [2] -0.01 | [3] 0.011 | [4] -0.018 | [5] -0.018 | [6] 0.01 | [7] 0.003 | [8] 0.003 | IRAK-1-4 Inhibitor I -0.023 | ibrutinib 0.011 | [9] -0.004 | ralimetinib -0.034 | [10] 0.013 | [11] 0.018 | [16] -0.02 | [12] 0.009 | [13] -0.003 | [14] -0.001 | [15] 0.004

PRKCB isoform 2 (UniProt P05771)
inactive: erlotinib 0.053 | [1] -0.191 | [2] 0.07 | [3] -0.043 | [4] -0.004 | [5] -0.064 | [6] -0.12 | [7] -0.149 | [8] 0.019 | IRAK-1-4 Inhibitor I -0.02 | ibrutinib -0.017 | ralimetinib 0.02 | [10] 0 | [11] 0.013 | [16] 0.002 | [12] -0.055 | [13] 0.042 | [14] -0.009 | [15] -0.113
active: [9] 0.548

PFAS (UniProt O15067)
Sequence of UniProt O15067 (O15067 whole entry, looked up): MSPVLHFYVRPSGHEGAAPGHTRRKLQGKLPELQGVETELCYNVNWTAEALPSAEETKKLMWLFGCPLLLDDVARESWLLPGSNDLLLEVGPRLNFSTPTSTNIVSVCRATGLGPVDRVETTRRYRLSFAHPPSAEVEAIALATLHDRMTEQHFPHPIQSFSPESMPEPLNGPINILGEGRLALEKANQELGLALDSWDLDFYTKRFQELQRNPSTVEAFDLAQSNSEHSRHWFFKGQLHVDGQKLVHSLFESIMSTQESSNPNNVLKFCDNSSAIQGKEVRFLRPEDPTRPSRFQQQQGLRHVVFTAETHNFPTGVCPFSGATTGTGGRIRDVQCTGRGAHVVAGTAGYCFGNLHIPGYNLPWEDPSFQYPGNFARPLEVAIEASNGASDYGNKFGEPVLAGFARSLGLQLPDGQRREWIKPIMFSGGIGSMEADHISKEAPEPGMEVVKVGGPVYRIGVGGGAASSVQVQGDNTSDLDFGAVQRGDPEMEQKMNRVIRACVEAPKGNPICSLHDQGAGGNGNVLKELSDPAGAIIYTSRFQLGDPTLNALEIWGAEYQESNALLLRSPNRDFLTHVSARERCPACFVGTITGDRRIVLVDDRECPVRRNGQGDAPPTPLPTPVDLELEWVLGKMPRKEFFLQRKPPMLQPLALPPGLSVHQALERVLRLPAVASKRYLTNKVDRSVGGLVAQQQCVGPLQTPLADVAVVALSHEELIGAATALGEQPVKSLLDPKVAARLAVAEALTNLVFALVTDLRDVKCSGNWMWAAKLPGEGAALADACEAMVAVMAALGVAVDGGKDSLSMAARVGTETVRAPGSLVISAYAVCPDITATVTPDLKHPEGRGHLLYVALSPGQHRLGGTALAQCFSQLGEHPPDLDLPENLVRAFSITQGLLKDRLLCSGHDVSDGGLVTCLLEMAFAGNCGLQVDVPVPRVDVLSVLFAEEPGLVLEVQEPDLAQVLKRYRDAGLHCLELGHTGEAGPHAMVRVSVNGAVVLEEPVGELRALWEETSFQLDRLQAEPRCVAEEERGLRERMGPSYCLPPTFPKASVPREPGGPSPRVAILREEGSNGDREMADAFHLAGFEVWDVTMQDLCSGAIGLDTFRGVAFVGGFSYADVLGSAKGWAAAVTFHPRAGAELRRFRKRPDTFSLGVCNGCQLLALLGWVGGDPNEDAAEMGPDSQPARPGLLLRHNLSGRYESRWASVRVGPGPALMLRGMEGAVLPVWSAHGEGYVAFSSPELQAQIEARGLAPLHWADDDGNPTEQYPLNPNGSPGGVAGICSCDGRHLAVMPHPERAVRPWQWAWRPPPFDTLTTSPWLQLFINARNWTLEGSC
inactive: erlotinib 0.014 | [1] 0.03 | [2] 0.006 | [3] 0.015 | [4] 0.011 | [5] -0.017 | [6] -0.018 | [7] -0.026 | [8] 0.001 | IRAK-1-4 Inhibitor I -0.006 | ibrutinib -0.007 | [9] -0.016 | ralimetinib 0.03 | [10] 0.006 | [11] 0.003 | [16] -0.015 | [12] -0.003 | [13] -0.041 | [14] 0.032 | [15] 0.002

PCLAF (UniProt Q15004)
Sequence of UniProt Q15004 (Q15004 whole entry, looked up): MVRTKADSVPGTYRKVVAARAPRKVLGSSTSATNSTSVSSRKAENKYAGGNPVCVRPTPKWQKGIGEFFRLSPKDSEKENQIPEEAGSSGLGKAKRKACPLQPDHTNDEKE
inactive: erlotinib 0 | [1] -0.026 | [2] 0.057 | [3] -0.006 | [4] -0.059 | [5] -0.015 | [6] 0.012 | [7] 0.037 | [8] -0.052 | IRAK-1-4 Inhibitor I 0.016 | ibrutinib 0.025 | ralimetinib 0.035 | [10] -0.014 | [11] -0.011 | [16] 0.003 | [12] -0.041 | [13] 0.034 | [14] -0.005
